Source: PubChem BioAssay (several laboratories)
A selection: hits, their analogues and other compounds. The true share with any hit is near 2.8%.
Peg3 prom inh-1: Peg3 promoter-driven luciferase inhibitors, primary screen, cell-based, HeLa, luciferase luminescence; HeLa PEG-Prom luciferase reporter, overnight; inhibition, % at 20 µM; 1.7% of 360,000 active;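 active = inhibition of at least 50% at 20 µM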
KKLEB tox: cytotoxicity in KKLEB CF airway cells, primary screen, cytotoxicity control for CF NF-kB inhibitor project, cell-based, uHTS, fluorescence assay plates; KKLEB CF airway cells viability, ATPlite luminescence, overnight; stronger effect = lower value; cells stimulated with P. aeruginosa culture filtrate; activity change (cytotoxicity), % at 5 µM; 0.36% of 360,000 active; AID 602141, 2011;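 active = corrected activity change at or below -50% at 5 µM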
TRPM1 prom inh: inhibitors of MITF-dependent TRPM1 promoter reporter, primary screen, cell-based, SK-MEL-5, single point, luciferase. inhibition, % at 12.5 µM. SK-MEL-5 TRPM1 promoter luciferase, 24 h. 0.83% of 330,000 active;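 active = mean inhibition across replicates of 60% or more, whatever share of single replicates reaches that level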
Shn3 3UTR inh: reduction of Shn3 3'UTR firefly luciferase signal, primary screen, Schnurri-3 inhibitor project, cell-based, Clone20 osteoblasts, set 2. Clone20 osteoblast Shn3 3'UTR firefly luciferase, 24 h. inhibition, % at 12.5 µM. 0.52% of 360,000 active;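 active = mean inhibition of at least 75% with every replicate also reaching 75%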;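 note: 0% = median of neutral control wells and 100% = pilot-screen positive control compound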
HIF-2a block: HIF-2a reporter inhibitors, primary screen, luminescence, 786-0 RCC cells; 786-0 RCC cells HIF-2a reporter, luciferase luminescence, overnight; inhibition, % at 18.8 µM; AID 624352, 2012; 0.72% of 360,000 active;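 active = inhibition of the luminescence signal of 40% or more relative to plate controls, in a single-dose primary screen at 18.75 µM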
CF NFkB block: inhibitors of PAF-induced NF-kB signaling, primary screen, cell-based, GFP fluorescence, uHTS; KKLEB NF-kB-GFP reporter, GFP fluorescence overnight; inhibition, % at 5 µM; 0.86% of 360,000 active; AID 588850, 2011;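 active = at least 50% inhibition at 5 µM, scaled per plate between neutral and stimulator controls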;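 note: PAF is a Pseudomonas aeruginosa culture filtrate used as stimulus; plate controls were PAF-stimulated DMSO wells for no effect and unstimulated DMSO wells for full effect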
Peg3 prom inh-2: Peg3 promoter reporter inhibitors, retest, confirmation, cell-based, HeLa, luciferase reporter, single concentration | shares compounds with Peg3 prom inh-1 | HeLa PEG-Prom luciferase reporter, luminescence, overnight | inhibition, % at 20 µM | 84% of 1,300 active | AID 602417, 2012;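 active = at 20 µM dose, 40% or more inhibition averaged across four replicates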
Mdm2 MdmX conf: retested Mdm2-MdmX interaction blockers, confirmation, cell-based, luminescence, single concentration, set 2; shares compounds with HIF-2a block; SaOS-2 split-luciferase Mdm2/MdmX complementation; inhibition, % at 8 µM; 99% of 740 active; AID 504601, 2011;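 active = mean inhibition of the luminescence signal across two replicates at or above 26 percent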
Target sequence (O15151 whole entry, looked up): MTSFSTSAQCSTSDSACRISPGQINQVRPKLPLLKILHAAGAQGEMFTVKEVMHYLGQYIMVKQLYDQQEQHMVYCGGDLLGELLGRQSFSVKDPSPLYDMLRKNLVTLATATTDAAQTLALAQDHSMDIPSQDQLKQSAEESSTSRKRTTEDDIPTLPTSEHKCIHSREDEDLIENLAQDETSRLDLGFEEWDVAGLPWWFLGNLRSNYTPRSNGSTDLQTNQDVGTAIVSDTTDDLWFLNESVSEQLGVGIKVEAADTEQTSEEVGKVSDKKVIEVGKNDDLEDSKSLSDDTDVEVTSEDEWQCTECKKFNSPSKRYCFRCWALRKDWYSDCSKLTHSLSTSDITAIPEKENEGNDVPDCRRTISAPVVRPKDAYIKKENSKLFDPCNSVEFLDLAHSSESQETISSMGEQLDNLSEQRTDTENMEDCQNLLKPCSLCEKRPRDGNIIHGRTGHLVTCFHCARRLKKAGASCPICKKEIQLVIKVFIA
Target sequence (Q00987 whole entry, looked up): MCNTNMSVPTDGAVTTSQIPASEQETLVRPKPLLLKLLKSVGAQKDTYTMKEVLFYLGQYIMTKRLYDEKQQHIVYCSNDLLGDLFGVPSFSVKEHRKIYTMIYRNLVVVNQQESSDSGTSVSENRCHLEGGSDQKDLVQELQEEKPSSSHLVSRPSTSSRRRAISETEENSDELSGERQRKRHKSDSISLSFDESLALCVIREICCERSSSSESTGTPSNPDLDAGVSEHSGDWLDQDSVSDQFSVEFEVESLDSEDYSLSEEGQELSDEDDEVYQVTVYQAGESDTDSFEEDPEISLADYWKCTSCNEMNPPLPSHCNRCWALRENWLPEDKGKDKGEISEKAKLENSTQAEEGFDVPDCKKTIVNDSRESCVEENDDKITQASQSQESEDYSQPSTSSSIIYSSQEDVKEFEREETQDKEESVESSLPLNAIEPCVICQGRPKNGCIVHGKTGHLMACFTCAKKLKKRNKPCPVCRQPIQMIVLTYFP
HIF-2a inh conf: HIF-2a reporter inhibitor retest, confirmation, luminescence, 786-0 RCC cells; 56% of 1,800 active; inhibition, % at 18.8 µM; shares compounds with HIF-2a block; HIF-2a luciferase reporter luminescence, overnight; AID 651580, 2012;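 active = mean inhibition across four replicates of at least 40 percent at the single tested concentration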
HIF-1a counter: HIF-1a luciferase reporter signal reduction – MiaPaCa-2 cells, single concentration, counter-screen for HIF-2a inhibitor project, confirmation. shares compounds with HIF-2a block. AID 651589, 2012. MiaPaCa-2 HIF-1a luciferase reporter, desferoxamine, overnight. inhibition, % at 18.8 µM. 72% of 1,800 active;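 active = mean inhibition of the reporter signal across four replicates at the single tested dose of 50% or more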
* = called active by the depositor; ? = inconclusive; / = not tested or not shown.

SMILES	Peg3 prom inh-1	KKLEB tox	TRPM1 prom inh	Shn3 3UTR inh	HIF-2a block	CF NFkB block	Peg3 prom inh-2	HIF-2a inh conf	HIF-1a counter	others
CCOC(=O)C1CCN(C(=O)COc2ccc3c(C)cc(=O)oc3c2)CC1	-8	9	3	4	2	-11	/	/	/
CCn1c(C)cc(C(=O)COC(=O)c2ccccc2[N+](=O)[O-])c1C	94*	-67*	97*	94*	82*	5	91*	87*	87*	Mdm2 MdmX conf=98*
COc1ccc(C(=O)COC(=O)c2ccccc2O)c(OC)c1	-397	27	-57	-79	-101	-9	/	/	/
CCc1ccc(C(=O)Nc2nc3ccccc3[nH]2)cc1	77*	-69*	?	52	63*	5	67*	84*	84*
N#Cc1cc2c(nc1SC1CC(=O)N(c3ccccc3)C1=O)CCC2 (stereo not given)	57*	-4	65*	51	59*	9	59*	83*	63*
C(=Cc1cnc2ccccc2n1)c1ccc2c(c1)OCO2	69*	-65*	/	86*	59*	-31	85*	92*	99*
O=C(N/N=C/c1cccs1)c1n[nH]c2c1CCCC2	78*	-7	57	59	47*	11	56*	65*	57*
O=C1CCC2S/C(=C/Nc3ccc(C(F)(F)F)cc3)C(=O)N12 (stereo not given)	67*	5	86*	57	97*	-4	89*	98*	105*
O=C(CCl)Nc1ccccc1Sc1ccc(Cl)cc1	106*	-9	64*	41	34	5	85*	/	/	Mdm2 MdmX conf=103*
CCN(C(=O)CSc1nnc(-c2ccccc2OC)n1N)c1c(N)n(Cc2ccccc2)c(=O)[nH]c1=O	4	-8	-8	-6	7	-25	/	/	/
CCCCCCN1C=C/C(=C\C=C(C#N)C#N)c2ccccc21	56*	-27	36	67	34	20	45*	/	/
CC(=O)Nc1ccc(NC(=O)CSc2ncc(C(=O)Nc3ccc(Cl)cc3)c(=O)n2C)cc1	-74	-12	2	-4	-60	21	/	/	/
COC(=O)Cn1c2ccc(OC)cc2c2nc3ccccc3nc21	23	-2	8	5	6	-1	/	/	/
O=C(N/N=C/c1sc(N2CCOCC2)nc1-c1ccccc1)c1cccc(S(=O)(=O)N2CCCC2)c1	66*	5	52	90*	32	-26	66*	/	/	Mdm2 MdmX conf=80*
Cc1ccc(S(=O)(=O)NCCC(=O)Nc2cc(S(=O)(=O)N(C)C)ccc2C)cc1C	8	6	11	32	9	-1	/	/	/
O=C(N/N=C/c1cccc2nccnc12)c1ccccc1O	8	-4	23	45	9	21	/	/	/
Cc1sc2ncnc(N3CCC(C(=O)Nc4cc(Cl)ccc4Cl)CC3)c2c1C	17	-9	-4	0	1	-5	/	/	/
Oc1[nH]c2ccc(Br)cc2c1N=NC(=S)N1CCOCC1	76*	0	99*	97*	68*	32	85*	/	/	Mdm2 MdmX conf=99*
CCCC(C(=O)NC1CCCC1)N(Cc1ccc(F)cc1)C(=O)c1snc(C(N)=O)c1N (stereo not given)	19	-5	0	26	16	-8	/	/	/
CCc1ccc(/C=C2\SC(=S)N(CCCC(=O)Nc3ccccn3)C2=O)cc1	82*	-2	34	36	96*	3	80*	/	/	Mdm2 MdmX conf=95*
CCn1c(=O)c2sccc2n(Cc2ccccc2)c1=O	15	-3	7	0	26	-7	/	/	/
CCOC(=O)C1CCN(C(=O)CN2C(=O)c3cccnc3Oc3ccccc32)CC1	-18	11	7	1	10	-1	/	/	/
COc1cccc2cc(C(=O)Nc3ccccc3Cl)/c(=N/NS(=O)(=O)c3ccccc3)oc12	-7	-11	4	-9	-17	2	/	/	/
Cc1csc(NC(=O)NCC2CCCC(CNC(=O)Nc3nc(C)cs3)C2)n1 (stereo not given)	-134	-7	-5	-27	-121	14	/	/	/
COc1cc(NS(C)(=O)=O)ccc1Nc1c2ccccc2nc2ccccc12	102*	10	79*	92*	55*	-119	93*	/	/	Mdm2 MdmX conf=98*
SMILES	Peg3 prom inh-1	KKLEB tox	TRPM1 prom inh	Shn3 3UTR inh	HIF-2a block	CF NFkB block	Peg3 prom inh-2	HIF-2a inh conf	HIF-1a counter	others
CCOC(=O)Cc1csc(NC(=S)NC(=O)c2ccc(Cl)cc2)n1	51*	-11	11	20	95*	-2	70*	98*	97*
COC(=O)c1c(NC(=O)c2ccc([N+](=O)[O-])o2)sc2c1CCN(C(C)C)C2	94*	-29	63*	4	29	75*	69*	/	/	Mdm2 MdmX conf=84*
CC(C)(C)c1ccc(/C=N/Nc2ccc(C(=O)O)cc2)cc1	80*	-2	89*	50	74*	18	73*	76*	33
Cc1cccc(C)c1NC(=O)c1ccc(-c2cc(F)ccc2F)o1	8	-13	/	-10	3	25	/	/	/
O=c1c2ccccc2oc2cc(C#CC3(O)CCCCC3)ccc12	60*	-42	49	42	44*	4	59*	73*	97*
COc1ccccc1CCNC(=O)c1cc(-c2ccncc2)nc2ccc(Br)cc12	60*	-9	1	24	24	21	36	/	/
O=C(c1ccc2c(c1)OCCO2)N1CCCCC1	-5	-1	2	-3	-9	9	/	/	/
C=CCn1c(C)cc(C(=O)CN2C(=O)c3ccccc3S2(=O)=O)c1C	93*	-5	94*	91*	95*	-14	96*	99*	104*	Mdm2 MdmX conf=74*
CCOC(=O)[C@]12CCCC=C1N(Cc1ccco1)C(=O)[C@H](CC(=O)NCCCOC)C2	/	/	/	/	17	/	/	/	/
